# High-throughput results (PubChem)
# EWS-Fli inh = blocks EWS/Fli oncoprotein-driven transcription; A673 NR0B1-luciferase reporter, viability-normalised; inhibition, % at 12.6 µM; 0.67% of 350,000 active; AID 651661;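 active = mean inhibition of at least 50% after viability correction, with every replicate also passing that limit; inconclusive = mean reaches 50% but only one of two replicates passes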;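 note: firefly luciferase signal divided by Alamar Blue viability fluorescence both relative to DMSO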
# TWEAK-Fn14 inh = blocks TWEAK-Fn14 interaction in a reporter cell assay; TWEAK-stimulated Fn14 reporter cells, luciferase luminescence, 8 h; inhibition, % at 10 µM; 2% of 360,000 active; AID 1159606; in the data active = inhibition above about 50%
# PAX8 inh HTS = PAX8 transcriptional activity inhibition; AID 652154; 1.2% of 360,000 active; RMG-I TPO-luciferase reporter, SteadyGlo, 24 h; inhibition, % at 12.6 µM;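 active = mean replicate inhibition at least 60% with every replicate also reaching 60%; inconclusive = only one of the two criteria is met; inactive = mean below 60% and not all replicates reaching 60%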;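 note: luciferase light reporting Pax8 driven TPO promoter activity; plate controls were median of neutral control wells for no effect and mitoxantrone controls for full effect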
# TROY NFkB inh = TROY signaling inhibition; Q293 LMP1-TROYcd NF-kB luciferase reporter, 4 h; inhibition, % at 10 µM; 0.98% of 360,000 active;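 active = compounds whose plate-normalised and pattern-corrected inhibition of the luciferase reporter signal at the single screening dose is 50% or more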
# LGR2 antag = blocks bursicon-induced cAMP signaling via Drosophila LGR2; HEK293 LGR2, CRE-luciferase, bursicon-stimulated, 4 h; 0.35% of 380,000 active; inhibition, % at 9.99 µM;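 active = drop in luminescence signal, shown as inhibition above about 50% in the replicate tests, limit read from the data, passing the limit was not always enough; inconclusive = probably only some replicates passing the limit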;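 note: agonist challenge used bursicon conditioned medium at about half maximal strength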
# EBV LMP1 NFkB = reduces LMP1-driven NF-kappaB luciferase signal; 0.69% of 350,000 active; inhibition, % at 12.5 µM; LMP1-induced NF-kappaB luciferase reporter cells, luminescence; in the data active = inhibition above about 41%; inconclusive = no clear call, values can overlap the other calls;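 note: 0% = neutral control wells and 100% = reference inhibitor control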
# * hit, by the source's call; ? = inconclusive; / = no result given. An excerpt weighted towards active compounds, which were near 3.1% of everything screened.
SMILES,EWS-Fli inh,TWEAK-Fn14 inh,PAX8 inh HTS,TROY NFkB inh,LGR2 antag,EBV LMP1 NFkB
COc1ccc(CN(C)C[C@@H]2Oc3ccc(NS(=O)(=O)c4c(C)noc4C)cc3CC(=O)N([C@H](C)CO)C[C@@H]2C)cc1,3,/,/,/,-12,/
O=C(c1ccco1)N1CCN(c2nc(C(F)(F)F)nc3c2nnn3Cc2ccccc2)CC1,/,55*,/,53*,26,-9
O=C(Nc1ccc(Cl)c(Cl)c1)Nc1nnc(CC2=CCCCC2)s1,20,28,-3,22,12,71*
CC(=O)N1CC(=O)N2[C@H](CO)[C@@H](c3ccc(-c4ccc(C)cc4)cc3)[C@@H]2C1,0,/,-14,/,3,/
C[C@@H]1CN([C@H](C)CO)C(=O)c2cc(NC(=O)CCC(F)(F)F)ccc2O[C@@H](C)CCCCO[C@@H]1CN(C)Cc1ccc(Cl)c(Cl)c1,-6,/,81*,/,8,/
CC(C)(C=O)C1=CC(=O)c2ccccc2C1=O,/,63*,65*,70*,10,24
Cc1ccc2nc(-c3sc4nc(C)cc(C)c4c3N)[nH]c2c1,/,78*,/,70*,/,-13
C[C@]12CCC(O)CC1=CCC1C2CC[C@]2(C)/C(=N\NC(N)=S)CCC12 (stereo partly specified),-2,94*,9,15,21,19
C[C@@H]1CN([C@@H](C)CO)C(=O)Cc2cc(NC(=O)Cc3cn(C)c4ccccc34)ccc2O[C@H]1CN(C)C(=O)Nc1ccccc1,-6,/,14,/,-4,/
O=C(Nc1ccc(S(=O)(=O)N2CCOCC2)cc1)c1nn(-c2ccc(F)cc2)ccc1=O,/,-11,15,11,2,0
CCC(=O)N1CCN(c2nc(CC)nc3sc4c(c23)CCCC4)CC1,14,3,14,-18,-2,-1
COc1ccc(S(=O)(=O)N2C[C@@H](O)COC[C@H]3O[C@H](CC(=O)NCc4ccc(Cl)c(Cl)c4)CC[C@@H]32)cc1,4,/,15,/,3,/
COc1cccc(/C=C2\SC(=S)N(CCCC(=O)N3CCCCC3CCO)C2=O)c1 (stereo unspecified),?,32,67*,10,3,4
COCCNC(=O)[C@@H]1[C@@H](CO)[C@@H]2Cn3c(ccc(-c4ccccc4F)c3=O)[C@@H]2N1C(=O)C1CCC1,-9,/,-8,/,17,/
COc1ccc(Nc2oc(COc3ccc(Cl)cc3)nc2C#N)cc1,/,88*,26,32,/,46*
CCOc1ccccc1NC(=S)N1CCCc2ccccc21,0,53*,-62,54*,6,3
O=C(Nc1nc(-c2ccccn2)cs1)c1ccc(Br)s1,/,-107,/,-10,/,87*
COCCOC(=O)c1[nH]c2c(c1C)C(=O)CC(c1cccs1)C2 (stereo unspecified),61*,2,33,28,-2,5
COc1cc(Cn2c3ccc(NC(=O)CCc4cccnc4)cc3c(=O)n2C)ccc1F,1,15,8,-11,25,/
CCCc1ccc(-c2ccc(C(=O)O)cc2)nc1,/,78*,/,48,27,-12
COc1ccc(Cc2c(-c3ccco3)nc3ccc(Br)cn23)c(C)c1,-11,57*,-2,-7,1,/
Cc1ccccc1-c1cnc2c(c1)C(=O)N([C@@H](C)CO)C[C@@H](C)[C@@H](CN(C)C(=O)c1ccccc1)O2,-19,/,-1,/,1,/
C[C@@H]1CN([C@@H](C)CO)C(=O)c2cc(NS(=O)(=O)c3cccs3)ccc2O[C@@H](C)CCCCO[C@@H]1CN(C)S(=O)(=O)c1ccc(F)cc1,10,/,6,/,-4,/
COc1ccc(-n2c(O)c(/C=C3\C=Nc4ccccc43)c(=O)[nH]c2=O)cc1,7,13,20,-1,3,1
Cc1ccc(S(=O)(=O)Nc2ccc3c(c2)C(=O)N([C@H](C)CO)C[C@@H](C)[C@@H](CN(C)CC2CCCCC2)OCCCC[C@@H](C)O3)cc1,30,/,88*,/,2,/
SMILES,EWS-Fli inh,TWEAK-Fn14 inh,PAX8 inh HTS,TROY NFkB inh,LGR2 antag,EBV LMP1 NFkB
COc1ccc(CCNc2oc(COc3ccc(Br)cc3)nc2C#N)cc1OC,2,25,23,59*,5,0
Cn1c(=O)c(C(=O)NNC(=O)c2ccccc2F)c(O)c2ccccc21,6,-28,21,0,-9,-11
Cc1ccc(S(=O)(=O)N(C)C[C@@H]2OCCCC[C@@H](C)Oc3ccc(NS(=O)(=O)c4cccs4)cc3C(=O)N([C@H](C)CO)C[C@@H]2C)cc1,-7,/,7,/,2,/
CO[C@H]1CN(C)C(=O)c2ccc(NS(C)(=O)=O)cc2OC[C@@H](C)NC[C@H]1C,0,/,/,/,3,/
CO[C@H]1CN(C)C(=O)c2cc(NS(=O)(=O)c3ccccc3)ccc2OC[C@H](C)N(Cc2nccs2)C[C@@H]1C,6,/,17,/,1,/
Cc1ccc(C(=O)Nc2ccc3ncccc3c2)cc1,66*,94*,22,56*,74*,45*
C[C@@H]1CN([C@@H](C)CO)C(=O)c2cc(C#CC3(O)CCCC3)cnc2O[C@H]1CN(C)Cc1ccccc1,10,/,/,/,9,/
Cc1ccc(S(=O)(=O)N2CCN(c3cc4c(cc3[N+](=O)[O-])n(C)c(=O)n4C)CC2)cc1,7,35,/,51*,9,4
COCCNC(=O)C(=O)c1c(-c2ccccc2)[nH]c2ccccc12,0,11,-3,-12,-8,-14
COc1ccccc1/C=C1\SC(=S)N(CC(=O)Nc2nnc(C)s2)C1=O,60*,/,0,/,-7,/
NC(=O)c1ccccc1N/C=C/C(=O)c1cccs1,/,9,/,-51,/,53*
COc1ccc(S(=O)(=O)N[C@H]2CC[C@@H](CCn3cc(-c4cccc(F)c4)nn3)O[C@H]2CO)cc1,2,/,17,/,7,/
COc1cc(OC)c(OC)cc1CNC(=O)c1cccc(S(=O)(=O)N2CCc3ccccc3C2)c1,22,81*,11,51*,9,26
CO[C@H]1CN(C)C(=O)c2cc(NS(=O)(=O)c3ccccc3C)ccc2OC[C@H](C)NC[C@H]1C,1,/,/,/,10,/
C[C@H]1CN([C@@H](C)CO)C(=O)c2cccc(NS(=O)(=O)c3cn(C)cn3)c2O[C@H]1CN(C)C(=O)Nc1cccc2ccccc12,-2,/,/,/,-5,/
C[C@H]1CCCCO[C@H](CN(C)Cc2ccc(Cl)c(Cl)c2)[C@@H](C)CN([C@@H](C)CO)C(=O)c2cc(NS(=O)(=O)c3ccc(F)cc3)ccc2O1,-42,/,35,/,1,/
COc1ccc(O)c(/C=N/c2nc3ccccc3n2C)c1,10,8,-6,11,13,90*
COc1ccc(NC(=O)Nc2ccc3c(c2)[C@@H]2C[C@@H](CC(=O)NCc4ccc5c(c4)OCO5)O[C@H](CO)[C@@H]2O3)cc1,6,/,-3,/,-1,/
O=C(Nc1ccc2nn(-c3ccccc3)nc2c1)c1ccc2c(c1)OCCO2,/,22,/,34,/,0
CCCOc1ccc(-c2nnc(-c3ccco3)o2)cc1,/,72*,2,34,/,28
